Bioassay records (PubChem)
Sampled rows, rich in hits. Any-hit rate of the full collection: about 3.4%.
Mcl1 Noxa PPI = disrupts binding of human Mcl-1 to Noxa peptide. actives 1.5% (n = 220,000). inhibition, % at 21.7 µM. AID 1022. TR-FRET Mcl-1/Noxa peptide binding, 2 h;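 active = compounds that cut the protein-peptide binding signal by more than 50% relative to plate controls in a single-dose test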;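 also: His-tagged Mcl-1 with rhodamine Noxa BH3 peptide and terbium anti-His antibody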
14-3-3 Bad inh = disrupts binding of bovine 14-3-3 zeta to phospho-Bad peptide; P63103; AID 781; actives 0.71% (n = 220,000); TR-FRET 14-3-3zeta/Dy647-pBad peptide displacement, 1 h; inhibition, % at 21.7 µM;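 active = inhibition above about 70%, limit read from the data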
NCF1 inh = inhibitors of human p47phox binding | AID 1274 | actives 0.53% (n = 220,000) | p47phox/p22phox peptide binding, fluorescence polarization, 2 h | inhibition, % at 24.7 µM
Target sequence (P14598 whole entry, looked up): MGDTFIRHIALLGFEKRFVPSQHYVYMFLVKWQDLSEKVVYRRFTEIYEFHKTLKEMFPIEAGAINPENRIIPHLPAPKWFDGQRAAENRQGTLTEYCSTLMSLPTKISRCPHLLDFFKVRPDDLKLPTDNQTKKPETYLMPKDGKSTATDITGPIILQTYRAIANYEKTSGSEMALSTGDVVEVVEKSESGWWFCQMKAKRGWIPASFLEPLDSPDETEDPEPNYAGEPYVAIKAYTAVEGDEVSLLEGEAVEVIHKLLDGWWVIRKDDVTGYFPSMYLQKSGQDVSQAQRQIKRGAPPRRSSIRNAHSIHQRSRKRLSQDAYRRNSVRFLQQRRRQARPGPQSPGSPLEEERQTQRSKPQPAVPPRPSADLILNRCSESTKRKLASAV
Bim-Mcl-1 = inhibitors of Bim-Mcl-1 interaction, human; actives 0.1% (n = 190,000); inhibition, % at 10 µM; Q07820; AID 1009; Bead-based flow cytometry, Bim peptide-Mcl-1 binding; in the data active = inhibition above about 40%
Mcl1-Bid inh = Mcl-1/Bid interaction inhibition | TR-FRET Mcl-1/Bid-Dy647 peptide binding, 1536-well | inhibition, % at 21.7 µM | actives 0.97% (n = 220,000) | AID 1021;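 active = compounds that cut the binding signal by more than half at the single screening dose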;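 also: His-tagged Mcl-1 with europium anti-His antibody binding Bid BH3 peptide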
eIF4E-4G inh = eIF4E/eIF4G interaction inhibition in translation initiation | TR-FRET eIF4E-eIF4GI(517-606) binding, 2 h | P63073+Q04637 | actives 0.37% (n = 220,000) | AID 782 | inhibition, % at 21.7 µM
Numbers stand for hits; - = inactive; . = no result given; [ ] = dose if it differs, or a comment.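 The calls were made as follows, unless noted: active = inhibition above about 30% (limit read from the data); inactive = the rest.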

SMILES	Mcl1 Noxa PPI	14-3-3 Bad inh	NCF1 inh	Bim-Mcl-1	Mcl1-Bid inh	eIF4E-4G inh
CCOC(=O)c1ccc(COC(=O)c2ccc3c(c2)-c2ccccc2C3=O)cc1	-	-	-	-	-	-
CC1=NN(c2ccc(C)cc2)C(=O)/C1=C\c1ccc(Br)s1	-	-	-	92	-	-
O=C(/C=C/N1CCOCC1)c1cc2ccccc2o1	-	-	-	-	75	-
O=C1Nc2ccc(Br)cc2C12NNc1ccccc1O2 (stereo not given)	-	-	-	-	-	-
COc1ccc2c(c1)nc(SCC(=O)C(C)(C)C)n2C	-	73	-	-	-	-
CCOC(=O)C1CCCCN1Cc1cc(OC)ccc1OC (stereo not given)	-	91	-	-	-	-
CCC(C)(C)NC(=O)C(c1cccnc1)N(C(=O)c1csnn1)c1ccccc1 (stereo not given)	-	-	-	-	-	-
Cc1cc(=S)c2cccc(C)c2[nH]1	-	-	-	-	-	-
O=C(Nc1scc(-c2ccccc2)c1C(=O)O)c1ccco1	-	-	-	-	-	-
Cc1ccc(S(=O)(=O)Nc2nc3ccccc3nc2N2CCN(c3ccccc3F)CC2)cc1	51	-	-	-	-	-
Cc1ccc(S(=O)(=O)N2CCCCC2)c(C)c1NS(C)(=O)=O	-	-	-	-	-	-
O=C(NCCN1C(=O)S/C(=C\c2ccc(Cl)c(Cl)c2)C1=O)c1ccc2c(c1)C(=O)N(Cc1ccncc1)C2=O	71	-	-	-	51	-
COc1ccc(NC(=O)C(=O)NCCN2CCN(C(=O)c3cccs3)CC2)cc1	61.9	-	-	-	-	-
COc1ccc(C(=O)N2CCN(S(=O)(=O)c3ccc(C)cc3)CC2)cc1S(=O)(=O)N1CCOCC1	-	-	-	.	-	61.6
COc1ccc(-c2nn(-c3ccccc3)cc2/C=C(/C#N)C(N)=O)cc1[N+](=O)[O-]	-	-	-	-	65	-
Cc1c(C(=O)O)cccc1-c1ccc(/C=C2/NC(=O)N(c3ccccc3)C2=O)o1	-	-	-	-	-	-
O=C1NN=C(CSc2n[nH]c(=S)s2)CS1	-	-	-	-	-	-
COc1ccc2c(c1)nc(SCC(=O)c1cccs1)n2C	-	71	-	-	-	-
C/C(=C\C(=O)c1ncc(C(F)(F)F)cc1Cl)N(C)C	-	-	-	-	-	-
O=C(O)CC12CC3CC(C1)CC(n1ncc(NCc4ccc(F)cc4Cl)c(Cl)c1=O)(C3)C2	-	-	-	-	-	-
Cc1ccc(S(=O)(=O)Cn2nnnc2C(c2ccc(F)cc2)N2CCCCC2)cc1 (stereo not given)	-	-	-	-	-	-
OC(CNCC(c1ccco1)N1CCCCC1)c1ccccc1 (stereo not given)	-	-	-	-	63.0	-
O=C(/C=C/c1ccco1)N(c1ccccn1)c1ccccn1	62	-	-	-	-	34
Cc1ccc(C(=O)Nc2ccc(N3CCOCC3)cc2)cc1	-	-	-	-	-	-
CCC(C)(C)NC(=O)C(Sc1ccccc1)c1ccccc1 (stereo not given)	-	-	-	-	-	-
SMILES	Mcl1 Noxa PPI	14-3-3 Bad inh	NCF1 inh	Bim-Mcl-1	Mcl1-Bid inh	eIF4E-4G inh
CC(C)=C1C(=O)NN(c2ccc(F)c(Cl)c2)C1=O	-	-	-	-	-	-
c1nc2n(n1)C1=C(CCCC1)C1(CCCCC1)N2	-	-	-	-	-	-
CCOc1cc2c(cc1OCC)C(c1ccccc1)N(c1ccccc1)C(=O)C2 (stereo not given)	-	-	-	-	-	-
O=[N+]([O-])c1ccccc1N/N=C\c1ccccc1Cl	-	-	-	-	-	-
O=C1CCCN1CCCNCC(=O)N1c2ccccc2Sc2ccccc21	-	79	-	-	51	-
COCCOC(=O)c1[nH]c2c(c1C)C(=O)CC(c1ccco1)C2 (stereo not given)	52.5	-	-	-	-	-
Cc1nc(C)c(C(=O)NCCC(c2ccccc2)c2ccccc2)o1	-	92.3	-	-	-	-
CN=c1scc(-c2cccs2)n1/N=C/c1ccccc1O	-	-	-	-	-	-
CSc1nnc(C)c(=O)n1COC(=O)COc1ccc(Cl)cc1Cl	-	-	48	-	-	-
CC(C(=O)OCc1nnc(-c2ccccc2)o1)N1C(=O)C2CCCCC2C1=O (stereo not given)	-	-	-	-	-	-
Cc1ccc(S(=O)(=O)NC2=C(N3CCN(c4ccccc4F)CC3)C(=O)c3ccccc3C2=O)cc1	.	-	-	-	-	-
COc1cc2c(cc1OC)C1(CCCC1)CNC2c1cccc([N+](=O)[O-])c1 (stereo not given)	-	-	-	-	-	-
O=C(CCc1ccccc1)NNC(=O)COc1ccccc1	-	-	-	-	-	-
Cc1nc2ccccc2c2oc(C(=O)Nc3ccc(C(C)C)cc3)cc12	-	-	-	-	-	-
COc1ccc(/C=N/NC(=O)c2c(C)nnn2-c2nonc2N)cc1OC	-	-	-	-	-	-
CCOC(=O)c1[nH]c2c(c1C)C(=O)CC(c1ccco1)C2 (stereo not given)	79.1	-	-	-	-	-
O=[N+]([O-])c1ccc(Cl)c(/C=N/n2c(-c3cccnc3)n[nH]c2=S)c1	57.6	-	-	-	-	-
Nc1nonc1N/N=C\c1ccccc1	-	-	-	.	-	-
O=C(O)c1ccc(N2C(=O)CC(N3C(=O)/C(=C/c4ccc(Cl)cc4)SC3=S)C2=O)cc1 (stereo not given)	-	-	-	.	-	-
O=C(COC(=O)C1CC(=O)N(Cc2ccccc2)C1)c1ccc(Br)cc1 (stereo not given)	-	-	-	-	-	-
CCCCN1CC(O)=C(c2nc(-c3ccc(Cl)cc3)cs2)C1=N	63.7	-	-	-	-	-
CCc1nnc(NC(=O)COc2ccccc2[N+](=O)[O-])s1	-	-	-	.	-	-
COc1ccc(/C=N/Nc2nonc2N)cc1	61	-	-	-	-	-
Cc1ccc(NC(=S)N/N=C/c2cccn2Cc2ccccc2F)cc1	-	-	-	.	-	-
c1ccc(-n2cc(CNCCc3cscn3)c(-c3ccc4c(c3)OCO4)n2)cc1	-	-	-	-	-	-
Cc1ccc(NC(=O)c2cc(N3C(=O)C=CC3=O)ccc2N2CCOCC2)cc1	55	-	-	-	-	-
C[N+](C)(C)c1ccc(/C=N/Nc2nc(Cl)c(C#N)c(Cl)c2Cl)cc1	-	-	-	-	91	30[fluorescence artefact?]
O=[N+]([O-])c1ccc(-c2nn(-c3ccccc3)cc2/C=N/n2c(-c3ccncc3)n[nH]c2=S)cc1	51.5	-	-	.	-	-
